Activity calls are given as the source filed them. Unless noted, the rule behind the calls is not given here.

This note sets out measurements from PubChem BioAssay.

Experiment [1] can be described thus: anti-His antibody binders, primary screen, artefact control for SMM control protein annotation, biochemical, small-molecule microarray, 635 nm fluorescence (AID 1128).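 Note: score merges feature fluorescence with signal-to-noise for each printed compound spot.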 The settings on record: anti-His Alexa647 antibody binding, higher = more signal.
Experiment [2] relates to Human papillomavirus type 1a E7 protein (residues 1-88). The experiment in a line: HPV1a E7 small-molecule binders, primary screen, biochemical, small-molecule microarray, residues 1-88, 635 nm (AID 1129). Conditions: small-molecule microarray binding, fluorescence 635 nm; higher = more signal.
In experiment [3] the target is Focal adhesion kinase 1 (Homo sapiens) (UniProt Q05397). The experiment in a line: small-molecule microarray binders of FAK, primary screen, biochemical, 635/667 nm fluorescence, BSA, DTT (AID 1130).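 Note: composite of spot emission at 667 nm and signal to noise over triplicate slides.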 The settings on record: PTK2 binding, 635 nm fluorescence, higher = more signal.
Sequence of Focal adhesion kinase 1 (Homo sapiens) (Q05397 whole entry, looked up): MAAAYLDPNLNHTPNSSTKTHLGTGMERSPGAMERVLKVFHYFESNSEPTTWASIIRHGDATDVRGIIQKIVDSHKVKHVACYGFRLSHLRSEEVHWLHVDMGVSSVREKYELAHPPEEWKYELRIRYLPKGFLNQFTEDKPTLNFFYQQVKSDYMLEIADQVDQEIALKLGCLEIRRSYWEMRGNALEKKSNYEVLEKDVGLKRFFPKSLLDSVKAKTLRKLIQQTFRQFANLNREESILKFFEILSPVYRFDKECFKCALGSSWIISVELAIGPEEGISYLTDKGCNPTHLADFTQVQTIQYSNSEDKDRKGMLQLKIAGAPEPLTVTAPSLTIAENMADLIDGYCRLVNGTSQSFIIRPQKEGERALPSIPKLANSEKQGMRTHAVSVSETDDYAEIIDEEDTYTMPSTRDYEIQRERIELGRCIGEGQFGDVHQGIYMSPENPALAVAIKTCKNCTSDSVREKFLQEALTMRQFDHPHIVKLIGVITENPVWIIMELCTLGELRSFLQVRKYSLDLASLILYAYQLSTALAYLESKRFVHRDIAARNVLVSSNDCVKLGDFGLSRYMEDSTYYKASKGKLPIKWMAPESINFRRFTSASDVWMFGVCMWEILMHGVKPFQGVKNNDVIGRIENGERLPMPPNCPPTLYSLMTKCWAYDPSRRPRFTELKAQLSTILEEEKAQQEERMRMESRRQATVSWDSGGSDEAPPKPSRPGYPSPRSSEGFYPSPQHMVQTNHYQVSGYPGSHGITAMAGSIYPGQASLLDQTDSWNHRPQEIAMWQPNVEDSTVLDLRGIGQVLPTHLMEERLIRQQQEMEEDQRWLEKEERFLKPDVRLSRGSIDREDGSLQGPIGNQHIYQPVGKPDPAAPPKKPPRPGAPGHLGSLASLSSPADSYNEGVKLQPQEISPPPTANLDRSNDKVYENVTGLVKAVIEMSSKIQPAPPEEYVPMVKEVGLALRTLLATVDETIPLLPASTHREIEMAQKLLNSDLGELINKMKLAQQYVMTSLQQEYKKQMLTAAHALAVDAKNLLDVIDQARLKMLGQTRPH
The test system of experiment [4] is Fibrinogen (Alexa647-labelled). Kind of experiment: fibrinogen binders on compound microarrays, profiling panel, artefact control for SMM control-protein annotation, biochemical, small-molecule microarray, 635/667 nm fluorescence (AID 1131).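 Note: z-score merges 667 nm fluorescence with per-spot signal-to-noise over triplicate slides.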 Conditions: fibrinogen-A647 binding fluorescence, higher = more signal.
The target of experiment [5] is Follistatin (Homo sapiens) (UniProt P19883). The experiment in a line: follistatin binders on small-molecule microarrays, primary screen, biochemical, small-molecule microarray, 635/667 nm fluorescence (AID 1132). The settings on record: FST binding, 635 nm fluorescence, higher = more signal.
Sequence of Follistatin (Homo sapiens) (P19883 whole entry, looked up): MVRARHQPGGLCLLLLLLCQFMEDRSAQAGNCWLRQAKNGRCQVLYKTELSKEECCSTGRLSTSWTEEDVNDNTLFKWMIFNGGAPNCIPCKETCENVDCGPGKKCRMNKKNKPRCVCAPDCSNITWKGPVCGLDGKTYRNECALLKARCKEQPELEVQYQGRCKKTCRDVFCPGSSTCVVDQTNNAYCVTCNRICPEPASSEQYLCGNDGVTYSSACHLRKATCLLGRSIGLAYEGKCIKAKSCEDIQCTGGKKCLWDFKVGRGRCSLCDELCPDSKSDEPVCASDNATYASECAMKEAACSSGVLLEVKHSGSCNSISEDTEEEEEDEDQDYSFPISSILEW
The target in experiment [6] is Fibroblast growth factor 2 (Homo sapiens) (UniProt P09038). Kind of experiment: FGF2 binders on small-molecule microarrays, primary screen, biochemical, small-molecule microarray, 635/667 nm fluorescence (AID 1133). Conditions: small-molecule microarray binding, FGF2, fluorescence 635/667; higher = more signal.
Sequence of Fibroblast growth factor 2 (Homo sapiens) (P09038 whole entry, looked up): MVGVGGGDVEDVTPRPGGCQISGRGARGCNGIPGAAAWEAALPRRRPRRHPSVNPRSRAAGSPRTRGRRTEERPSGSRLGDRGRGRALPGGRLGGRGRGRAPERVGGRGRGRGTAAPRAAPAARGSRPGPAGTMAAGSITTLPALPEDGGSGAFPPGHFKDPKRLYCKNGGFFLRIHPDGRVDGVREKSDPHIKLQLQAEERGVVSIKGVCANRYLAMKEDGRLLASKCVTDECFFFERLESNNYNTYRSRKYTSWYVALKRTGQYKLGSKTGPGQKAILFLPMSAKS
Experiment [7] is described as follows: mitochondrial membrane potential change in A549 cells, profiling panel, cell-based, JC-1 fluorescence, basal, 24 h, 100 nL (AID 1138).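 Note: A549 lung adenocarcinoma cells under basal conditions with no added stimulus; test concentration not given here.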 The settings on record: higher = more signal.
The test system of the next experiment is Lefty1. The experiment in a line: Lefty1 binders on small-molecule microarrays, primary screen, biochemical, small-molecule microarray, 635/667 nm fluorescence (AID 1139). Conditions: small-molecule microarray binding, fluorescence 635/667; higher = more signal.
Experiment [8] relates to wheat germ agglutinin (Triticum aestivum), Alexa647-labelled. The experiment in a line: wheat germ agglutinin binders on compound microarrays, profiling panel, artefact control for SMM control-protein annotation, biochemical, small-molecule microarray, 635/667 nm fluorescence (AID 1140).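 Note: score merges 667 nm feature emission with signal to noise over triplicate slides.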 Conditions: WGA-A647 binding, 635 nm fluorescence, higher = more signal.
Experiment [9] concerns the target Luciferin 4-monooxygenase (Photinus pyralis) (UniProt P08659). The experiment in a line: firefly luciferase enzyme inhibitors, primary screen, biochemical, luminescence, purified enzyme, 2006 set (AID 1141).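 Note: cell-free assay with purified firefly luciferase at 100 ng per well in PBS; test concentration not given here.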 The settings on record: SteadyGlo luminescence, 30 min, higher = more signal, called active from +8 up or from −8 down.
In experiment [10] the test system is Wnt5a (protein binding on small-molecule microarray). Kind of experiment: Wnt5a binders on small-molecule microarray, primary screen, biophysical, 635/667 nm fluorescence (AID 1142).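 Note: fluorescence read at 667 nm with signal to noise per printed feature.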 The settings on record: 635 nm fluorescence, higher = more signal.
Experiment [11] in a line: cell viability in Huh7 cells, primary screen, cytotoxicity control for HCV replication inhibitor project, CellTiter-Glo luminescence, basal, 48 h (AID 1143).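 Note: Huh7 hepatoma cells carrying a hepatitis C replication reporter with no stimulus; test concentration not given here.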 The settings on record: Huh7 HCV replicon, higher = more signal, called active from +8 up or from −8 down.
Experiment [12] in a line: P. aeruginosa biofilm formation inhibitors, primary screen, PAO1 strain, BacTiter-Glo luminescence, LB-PBS (AID 1144). The settings on record: 12 h, higher = more signal.
Experiment [13] is described as follows: CREB reporter modulators without forskolin, primary screen, cell-based, PC12, CRE-LacZ reporter, unstimulated (AID 1145). The settings on record: no forskolin, luminescence, 4.5 h, higher = more signal, called active from +8 up or from −8 down.
The nature of experiment [14]: CREB reporter modulators under forskolin, primary screen, cell-based, PC12, CRE-LacZ reporter, forskolin-stimulated (AID 1146).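 Note: PC12 cells with 6xCRE LacZ reporter stimulated by forskolin 10 µM; beta-galactosidase reporter signal reflecting CREB driven transcription.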 Conditions: luminescence, 4.5 h, higher = more signal, called active from +8 up or from −8 down.
Experiment [15] concerns the target Streptavidin (Streptomyces avidinii) (UniProt P22629). The experiment in a line: streptavidin binders on small-molecule microarray, primary screen, artefact control for SMM compound annotation, biophysical, 635/667 nm fluorescence (AID 1147).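 Note: signal reflects streptavidin binding to arrayed compounds as a control protein.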 The settings on record: streptavidin binding, higher = more signal.
A short description of experiment [16]: small-molecule binders of probe aInhba, primary screen, biochemical, small-molecule microarray, 635/667 nm fluorescence (AID 1148).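 Note: score merges 667nm spot fluorescence with signal-to-noise for antibody binding to printed compounds.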 The settings on record: higher = more signal.
In experiment [17] the target is Torsin-1A (Homo sapiens) (UniProt O14656). Kind of experiment: torsin A binders from cell lysate, primary screen, small-molecule microarray, wild-type, 635/667 nm (AID 1149). Conditions: COS7 hTOR1A-WT lysate, 635 nm fluorescence, higher = more signal.
Sequence of Torsin-1A (Homo sapiens) (O14656 whole entry, looked up): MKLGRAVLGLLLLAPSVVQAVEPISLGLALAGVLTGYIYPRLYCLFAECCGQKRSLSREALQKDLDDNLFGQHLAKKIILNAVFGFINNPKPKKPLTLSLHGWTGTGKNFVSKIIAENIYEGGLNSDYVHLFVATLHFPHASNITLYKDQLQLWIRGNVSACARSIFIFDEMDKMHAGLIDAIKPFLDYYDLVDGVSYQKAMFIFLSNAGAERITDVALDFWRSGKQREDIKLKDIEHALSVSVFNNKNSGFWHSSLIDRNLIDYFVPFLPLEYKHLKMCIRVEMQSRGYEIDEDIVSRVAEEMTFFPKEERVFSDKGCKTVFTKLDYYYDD
The target is the same in experiment [18]. The experiment in a line: small-molecule binders of mutant TOR1A in lysate, primary screen, cell lysate, small-molecule microarray, COS7 lysate, 635/667 nm fluorescence (AID 1150).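 Note: score pools 667 nm emission and signal to noise measuring lysate protein binding.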 Conditions: COS7 hTOR1A mutant lysate, 635 nm fluorescence, higher = more signal.
Experiment [19] relates to Sonic hedgehog protein (Shh). Kind of experiment: small-molecule binders of Shh protein, primary screen, biochemical, small-molecule microarray, 635/667 nm fluorescence (AID 1151).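 Note: Shh protein binding to compounds spotted on small-molecule microarray slides; score combines spot fluorescence intensity with signal-to-noise across triplicate slides.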 Conditions: small-molecule microarray binding, 635 nm fluorescence; higher = more signal.

Sequence of Streptavidin (Streptomyces avidinii) (P22629 whole entry, looked up): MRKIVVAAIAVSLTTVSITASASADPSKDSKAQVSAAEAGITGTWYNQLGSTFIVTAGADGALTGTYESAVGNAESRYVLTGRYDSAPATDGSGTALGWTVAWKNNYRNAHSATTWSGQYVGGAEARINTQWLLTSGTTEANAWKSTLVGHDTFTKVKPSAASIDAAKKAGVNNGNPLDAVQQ
Sequence of Luciferin 4-monooxygenase (Photinus pyralis) (P08659 whole entry, looked up): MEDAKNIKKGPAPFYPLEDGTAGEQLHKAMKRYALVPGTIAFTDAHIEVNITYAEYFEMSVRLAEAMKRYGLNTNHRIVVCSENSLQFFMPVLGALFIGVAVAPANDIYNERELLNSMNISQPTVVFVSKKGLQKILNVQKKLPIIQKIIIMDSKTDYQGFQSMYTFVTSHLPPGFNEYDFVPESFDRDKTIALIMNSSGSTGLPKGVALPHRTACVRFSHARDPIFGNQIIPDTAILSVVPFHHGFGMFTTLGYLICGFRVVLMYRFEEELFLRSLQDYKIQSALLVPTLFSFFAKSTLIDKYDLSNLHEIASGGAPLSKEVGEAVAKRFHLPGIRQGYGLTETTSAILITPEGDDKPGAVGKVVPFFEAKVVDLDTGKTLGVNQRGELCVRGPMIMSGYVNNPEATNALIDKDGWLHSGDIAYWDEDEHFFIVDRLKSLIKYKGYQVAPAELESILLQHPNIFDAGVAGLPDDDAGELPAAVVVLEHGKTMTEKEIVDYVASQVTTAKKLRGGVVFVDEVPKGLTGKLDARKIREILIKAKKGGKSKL

On to `CO[C@H]1O[C@H](CO)[C@@H](OC(=O)Nc2ccc(Br)cc2)[C@H](OC(=O)c2cc3ccccc3[nH]2)[C@H]1OC(=O)c1cc2ccccc2[nH]1`, for which the composite z-score in experiment [1] was found to be 1.69; in [2], 1.14; in experiment [3], 0.468; in [4], 0.967; in experiment [5] it was 0.729; in experiment [6], 0.355. Besides, the composite z-score with Lefty1 amounted to 0.311; in experiment [8], 0.723; in experiment [10], 0.363; in [15], 1.22; in experiment [16], 0.0342; with Torsin-1A (Homo sapiens) [17], 0.154. The results for the composite z-score (with Torsin-1A (Homo sapiens) [18]; in experiment [19]) were 0.46 and 0.819, respectively. Besides, the z-score was -1.07 in experiment [7]; -1.75 (inactive) in experiment [9]; -6.05 (inactive) in experiment [11]; -2.24 (inactive) in [12]; 2.38 (inactive) in experiment [13]; -1.15 (inactive) in [14].
Consider `O=C(NCc1ccccc1)[C@@]1(Cc2ccccc2)N=C(c2ccc(OCCCO)cc2)O[C@H]1c1ccccc1`, for which the composite z-score in [1] is 1.47; in [2], 1.22; in experiment [3], 0.45; in experiment [4] it was 0.866; in experiment [5] it was 0.368; in experiment [6] it was -0.352. The composite z-score with Lefty1 was -0.872; in experiment [8] it was 1.05; in experiment [10], 0.209; in experiment [15], 1.15; in experiment [16], 0.161; in the experiment with Torsin-1A (Homo sapiens) [17] it was 0.924. Moreover, the values for the composite z-score (with Torsin-1A (Homo sapiens) [18]; in [19]) were 0.918 and -0.183, respectively. In addition, the z-score in experiment [7] is 0.164; in experiment [9], 0.712 (inactive); in experiment [11], -3.5 (inactive); in experiment [12], -0.883 (inactive); in experiment [13], -0.183 (inactive); in experiment [14] it was -0.413 (inactive).
In the case of `CCN(CC)c1ccc(N2CC=CC34O[C@@H]5/C=C\CCCOC(=O)C5[C@H]3C(=O)N(CCO)[C@@H]4C2=O)cc1` (stereo not given in full), the composite z-score in experiment [1] is 0.449; in experiment [2], -0.57; in [3], -0.724; in experiment [4], -0.837; in experiment [5], -0.654; in experiment [6], -1.03. The composite z-score in the experiment with Lefty1 is -0.2; in experiment [8] it was -0.875; in experiment [10] it was -0.6; in [15], -0.79; in [16], -0.219; in the experiment with Torsin-1A (Homo sapiens) [17] it was -1.53. For the same compound, the composite z-score is -0.705 with Torsin-1A (Homo sapiens) [18] and 0.0512 in experiment [19]. The z-score in [7] is -0.73; in experiment [9], -0.312 (inactive); in experiment [11], -0.117 (inactive); in experiment [12], 0.0243 (inactive); in experiment [13] it was 0.601 (inactive); in experiment [14], -0.462 (inactive).
In the case of `COc1ccc([Si](C)(C)[C@@H]2[C@@H](CCO)O[C@]3(C(=O)N(Cc4ccc(N5C(=O)COc6ccccc65)cc4)c4ccccc43)[C@H]2C)cc1`, the composite z-score in [1] worked out at 1.58; in experiment [2], 1.18; in experiment [3], 0.571; in experiment [4] it was 0.814; in [5] it was 0.59; in [6] it was 0.621. In addition, the composite z-score is 0.955 in the experiment on Lefty1; 0.978 in experiment [8]; 0.44 in experiment [10]; 0.636 in experiment [15]; 0.0261 in [16]; 0.436 with Torsin-1A (Homo sapiens) [17]. The composite z-score in the experiment with Torsin-1A (Homo sapiens) [18] is 0.586; in experiment [19], 1.57. For the same compound, the z-score was -0.342 in experiment [7]; 0.686 (inactive) in experiment [9]; -7.31 (inactive) in experiment [11]; -0.374 (inactive) in experiment [12]; 0.804 (inactive) in [13]; 2.02 (inactive) in experiment [14].
